In PubChem BioAssay:
Active and inactive are the calls of the source.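 Rule for the calls: active = inhibition of the reporter signal at or above 50%; inactive = inhibition below 50%.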

Test: inhibitors of poly I:C-induced TLR3 signaling, primary screen, cell-based, poly I:C stimulus, luciferase, 10K MLSCN set (AID 602277)
Settings: HEK293-TLR3 RL24 IRF3 luciferase reporter, at 10 µM, hits give high values
With Cn1cnc2cc(NC(=O)c3ccc(Cl)cc3)ccc21 the inhibition was -143% (inactive).
With CC(=O)NCC(=O)N(Cc1ccco1)C1(C(=O)NC2CCCCC2)CCCCC1 the inhibition was 19.2% (inactive).
With COc1ccc2[nH]c(=O)c(CN(Cc3cccs3)S(=O)(=O)c3cccc4nsnc34)cc2c1 the inhibition was 71.5% (active).
In the case of Cc1ccc2oc(=O)c3cnn(CC(=O)NCCC(C)C)c3c2c1, the inhibition is reported as 18.2% (inactive).
In the case of CC12CCC(C(=O)N3CCCCC3)(CC1=O)C2(C)C (centres undefined), the inhibition is reported as 28.7% (inactive).
With CC1(C)CC(=O)C=C(Nc2ccc(OCC(F)(F)C(F)F)cc2)C1 the inhibition was -18.3% (inactive).
For Cc1cc(C)cc(-n2nnc(C(=O)NCc3ccco3)c2N)c1, the inhibition was 100% (active).
For CC(C)Oc1ccc(N2CC(C(=O)Nc3ccccc3F)CC2=O)cc1 (centres undefined), the inhibition was 37.6% (inactive).
In the case of O=C(Nc1nccs1)c1cccc(NC(=O)C2CC2)c1, the inhibition is reported as -13.6% (inactive).
In the case of CCOc1ccccc1C(=O)Nc1nnc(CC)s1, the inhibition is reported as -13.4% (inactive).
With COc1ccc(C(=O)N2CCN(S(=O)(=O)c3cc(Cl)ccc3OC)CC2)cc1 the inhibition was 18% (inactive).
With [N-]=[N+]=CC(=O)CC(c1ccccc1)N1C(=O)c2ccccc2C1=O (centres undefined) the inhibition was -29.5% (inactive).
In the case of O=C(O)c1c(Cl)c(Cl)c(Cl)c(Cl)c1C(=O)N1CCOCC1, the inhibition is reported as 5.92% (inactive).
With CCOc1ccccc1OCC(=O)NCc1ccco1 the inhibition was 9.81% (inactive).
In the case of CC1CCN(Cc2ccc(NC(=O)C3CCN(c4nnc(-n5cccc5)s4)CC3)cc2)CC1, the inhibition is reported as 44% (inactive).
In the case of Cc1cc(Oc2ccc(Cl)cc2)nc(-c2ccccc2O)n1, the inhibition is reported as -8.94% (inactive).
With C=C(C)Cn1c(N2CCN(CC)CC2)nc2c1c(=O)[nH]c(=O)n2C the inhibition was 25.8% (inactive).
With CCOCCc1nnc(NC(=O)c2ccc(OC)c(OC)c2)s1 the inhibition was 20% (inactive).
In the case of COc1cc(CN2CCN(C(=O)CC(C)C)CC2)cc(OC)c1O, the inhibition is reported as 16% (inactive).
With c1ccc2c(c1)sc1nnnn12 the inhibition was 27.2% (inactive).
For COC(=O)c1cc(Br)c(=O)n(-c2ccc(OC)cc2)c1, the inhibition was 23.2% (inactive).
For COc1cc(C(=O)N2CCC(NC(=O)C(Cc3ccc(C)cc3)NC(C)=O)CC2)cc(OC)c1OC (centres undefined), the inhibition was 24.4% (inactive).
With Cc1ccccc1NS(=O)(=O)c1cc(S(C)(=O)=O)ccc1Cl the inhibition was 4.63% (inactive).
With COc1ccccc1OCCOc1ccccc1/C=N/n1cnnc1 the inhibition was -1.03% (inactive).
With CCc1nnc(NC(=O)CSc2nnc3scc(-c4ccc(C)cc4)n23)s1 the inhibition was 14.2% (inactive).
With Cn1c(/C=N/n2cnnc2)nc2ccccc21 the inhibition was 35.3% (inactive).
With CC1CN(C(=O)c2cc3cc(Cl)cc(Cl)c3oc2=O)CC(C)O1 (centres undefined) the inhibition was 23.5% (inactive).
In the case of C=CCOc1nc2c(c(=O)n(C)c(=O)n2C)n1C, the inhibition is reported as 34.1% (inactive).
For CCOc1cccc(C(=O)N(Cc2ccco2)C2CCS(=O)(=O)C2)c1 (centres undefined), the inhibition was 13.7% (inactive).
For Cn1c(COc2ccc(Cl)cc2)nnc1SCC(=O)NC1CCCCC1, the inhibition was -7.85% (inactive).
For Cc1cccc2cc(COC(=O)C(C)(C)C)c(=O)[nH]c12, the inhibition was 22.5% (inactive).
With Cc1cccc(-c2c3c(=O)n(C)c(=O)n(C)c3cn2-c2ccc(O)cc2)c1 the inhibition was 17.1% (inactive).
For Cc1ccc(CN2C(=O)CCC2C(=O)NCCCN2CCC(C)CC2)cc1 (centres undefined), the inhibition was 9.9% (inactive).
In the case of Cc1cccc(Nc2nc(N)nc(CN3CCC(C(N)=O)CC3)n2)c1C, the inhibition is reported as -60.3% (inactive).
In the case of COc1cc(OC)nc(NC(=O)CSc2nc3ccccc3o2)n1, the inhibition is reported as -3.75% (inactive).
In the case of CCCC(c1nnnn1Cc1ccc(OC)cc1)N1CCN(c2ccccc2OC)CC1 (centres undefined), the inhibition is reported as 23.6% (inactive).
With COc1cccc(N2CCN(Cc3nc(N)nc(Nc4ccccc4)n3)CC2)c1 the inhibition was 15.7% (inactive).
In the case of Cc1nc2ccc(Br)cn2c1NC(C)(C)C, the inhibition is reported as 3.15% (inactive).
With O=C(Nc1ccc(Cl)c(C(F)(F)F)c1)N1CCCC(O)C1 (centres undefined) the inhibition was -22.3% (inactive).
